From PubChem BioAssay
Values without a mark were called inactive. Inconclusive results are not listed. Active and inactive are the calls of the source. Unless noted, the limit is not given here; nearly all actives have AC50 up to about 23 µM.

Tested on: Aerobactin synthetase IucA (Klebsiella pneumoniae)
Assay: inhibition of K. pneumoniae IucA enzyme – biochemical, Tocris library, absorbance (AID 1345561; call rule not given here;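 also: 100% = enzyme without compound and 0% = no enzyme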)
Conditions: purified IucA enzyme assay, absorbance (OD) read-out; stronger effect = lower value; concentration not given here

SMILES | remaining activity [%]
O=C1C(Cl)=C(NCCN2CCOCC2)C(=O)c2ncccc21 | 118
NC(=O)Nc1sc(-c2ccc(F)cc2)cc1C(N)=O | 122
CCN(c1ccccc1)c1cc(NC)[n+](C)c(C)n1 | 84.7
CC(C)[C@H](CO)Nc1nc(Nc2cccc(Cl)c2)c2ncn(C(C)C)c2n1 | 115

Tested on: not listed separately
Assay: viability loss in pontine glioma line – cell-based, SU-DIPG-XVII, MIPE5.0, CellTiter-Glo, qHTS, dose response (AID 1347060; cut-off not given, nearly all actives have AC50 up to about 26 µM;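 as to AC50: cells exposed to compound for 48 hours before viability readout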)
Conditions: CellTiter-Glo ATP luminescence

SMILES | AC50 | outcome
O=C1C(Cl)=C(NCCN2CCOCC2)C(=O)c2ncccc21 | 8.33 µM (active) | –
NC(=O)Nc1sc(-c2ccc(F)cc2)cc1C(N)=O | 9.34 µM (active) | –
CCN(c1ccccc1)c1cc(NC)[n+](C)c(C)n1 | – | inactive
CC(C)[C@H](CO)Nc1nc(Nc2cccc(Cl)c2)c2ncn(C(C)C)c2n1 | 14.8 µM (active) | –

Tested on: not listed separately
Assay: viability loss in pontine glioma line – cell-based, SU-DIPG-XIII, MIPE4.0, CellTiter-Glo, qHTS, dose response (AID 1347061; cut-off not given, nearly all actives have AC50 up to about 37 µM;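 also: cells exposed to compound for 48 hours before readout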)
Conditions: CellTiter-Glo ATP luminescence

SMILES | AC50 | outcome
O=C1C(Cl)=C(NCCN2CCOCC2)C(=O)c2ncccc21 | 6.62 µM (active) | –
NC(=O)Nc1sc(-c2ccc(F)cc2)cc1C(N)=O | 11.8 µM (active) | –
CCN(c1ccccc1)c1cc(NC)[n+](C)c(C)n1 | – | inactive
CC(C)[C@H](CO)Nc1nc(Nc2cccc(Cl)c2)c2ncn(C(C)C)c2n1 | 20.9 µM (active) | –

Tested on: not listed separately
Assay: viability loss in pontine glioma line – cell-based, JHH-DIPG-1, MIPE4.0, CellTiter-Glo, qHTS, dose response (AID 1347062; cut-off not given, nearly all actives have AC50 up to about 27 µM;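 as to AC50: cells exposed to compound for two days before readout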)
Conditions: JHH-DIPG-1 viability, CellTiter-Glo ATP luminescence

SMILES | AC50 | outcome
O=C1C(Cl)=C(NCCN2CCOCC2)C(=O)c2ncccc21 | 3.32 µM (active) | –
NC(=O)Nc1sc(-c2ccc(F)cc2)cc1C(N)=O | 4.69 µM (active) | –
CCN(c1ccccc1)c1cc(NC)[n+](C)c(C)n1 | – | inactive
CC(C)[C@H](CO)Nc1nc(Nc2cccc(Cl)c2)c2ncn(C(C)C)c2n1 | 16.6 µM (active) | –

Tested on: not listed separately
Assay: viability loss in pontine glioma line – cell-based, SU-DIPG-IV, MIPE4.0, CellTiter-Glo, qHTS, dose response (AID 1347063; cut-off not given, nearly all actives have AC50 up to about 30 µM;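 also: compound exposure lasted 48 hours before the viability readout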)
Conditions: CellTiter-Glo ATP luminescence

SMILES | AC50 | outcome
O=C1C(Cl)=C(NCCN2CCOCC2)C(=O)c2ncccc21 | 4.69 µM (active) | –
NC(=O)Nc1sc(-c2ccc(F)cc2)cc1C(N)=O | 1.05 µM (active) | –
CCN(c1ccccc1)c1cc(NC)[n+](C)c(C)n1 | – | inactive
CC(C)[C@H](CO)Nc1nc(Nc2cccc(Cl)c2)c2ncn(C(C)C)c2n1 | 14.8 µM (active) | –

Tested on: not listed separately
Assay: viability loss in pontine glioma line – cell-based, SU-DIPG-XIII, MIPE5.0, CellTiter-Glo, qHTS, dose response (AID 1347064);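 as to AC50: cells exposed to compound for 48 hours before the viability read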
Conditions: CellTiter-Glo ATP luminescence

SMILES | AC50 | outcome
O=C1C(Cl)=C(NCCN2CCOCC2)C(=O)c2ncccc21 | 3.32 µM (active) | –
NC(=O)Nc1sc(-c2ccc(F)cc2)cc1C(N)=O | 20.9 µM (active) | –
CCN(c1ccccc1)c1cc(NC)[n+](C)c(C)n1 | – | inactive
CC(C)[C@H](CO)Nc1nc(Nc2cccc(Cl)c2)c2ncn(C(C)C)c2n1 | 14.8 µM (active) | –
